Screening data deposited in PubChem BioAssay by Broad Institute.
RAD54 branch: RAD54 (human) branch migration inhibition; actives 0.14% (n = 360,000); RAD54 Holliday junction branch migration, FAM/BHQ fluorescence; inhibition, % at 10.4 µM; AID 602329;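 active = mean normalized replicate activity at least 40 and at least half of replicates scoring 40 or more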;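 also: inhibitors cause a drop in the FAM fluorescence signal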
CFTR F508del cor: correctors of CFTR F508del function in bronchial epithelial cells. actives 0.36% (n = 350,000). activity (quench increase), % at 7.58 µM. CFBE cells, YFP halide quenching; stimulated with forskolin plus potentiator P3; % fluorescence drop versus neutral controls. AID 720511;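 active = mean added fluorescence quench of at least 8% versus neutral control, with both replicates also reaching 8%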;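 also: cells transiently co-express mutant CFTR-F508del with the halide-sensitive YFP; corrector assay measuring rescue of mutant channel to the surface after 24 h compound exposure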
EWS-Fli inh: inhibitors of EWS/Fli oncoprotein transcriptional activity | A673 NR0B1-luciferase reporter, viability-normalised | inhibition, % at 12.6 µM | actives 0.67% (n = 350,000) | AID 651661;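 active = mean inhibition of at least 50% after viability correction, with every replicate also passing that limit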;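 also: firefly luciferase signal divided by Alamar Blue viability fluorescence both relative to DMSO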
GSIS activator: GLuc luminescence reporter in INS-1E cells, primary screen for activators of glucose-dependent secretion of insulin | AID 743287 | actives 0.61% (n = 370,000) | activation, % at 16.6 µM | INS-1E GLuc reporter insulin secretion, 2-3 h;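 active = lowest replicate activation of at least 40%, so every replicate reaches that level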
LGR2 antag: blocks bursicon-induced cAMP signaling via Drosophila LGR2. HEK293 LGR2, CRE-luciferase, bursicon-stimulated, 4 h. inhibition, % at 9.99 µM. actives 0.35% (n = 380,000). AID 720647;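 active = drop in luminescence signal, shown as inhibition above about 50% in the replicate tests, limit read from the data, passing the limit was not always enough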;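 also: agonist challenge used bursicon conditioned medium at about half maximal strength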
RAD52 inh: RAD52 (human) annealing inhibition | P43351 | recombinant RAD52 DNA annealing, FRET fluorescence | inhibition, % at 18.7 µM | actives 0.46% (n = 360,000) | AID 651710;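 active = every replicate showing at least 50% inhibition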
Target sequence (P43351 whole entry, looked up): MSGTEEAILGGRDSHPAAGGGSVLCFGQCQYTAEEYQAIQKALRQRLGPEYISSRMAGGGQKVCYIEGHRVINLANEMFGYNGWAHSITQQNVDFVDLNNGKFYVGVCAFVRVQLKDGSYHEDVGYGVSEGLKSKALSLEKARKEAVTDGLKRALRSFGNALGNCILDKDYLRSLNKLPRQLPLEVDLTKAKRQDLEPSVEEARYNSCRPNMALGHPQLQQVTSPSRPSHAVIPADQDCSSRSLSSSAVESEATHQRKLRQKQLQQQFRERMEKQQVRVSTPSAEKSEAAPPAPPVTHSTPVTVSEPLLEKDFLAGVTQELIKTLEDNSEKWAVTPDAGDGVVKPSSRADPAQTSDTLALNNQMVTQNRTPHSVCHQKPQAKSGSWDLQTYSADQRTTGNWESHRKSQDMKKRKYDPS
Of the large screens only hits and unclear results are named; the others gave an inactive call. An excerpt weighted towards active compounds, which were near 1.8% of everything screened.

O=C(CN1C(=O)C(=O)N(C2CCCC2)C1=O)Nc1ccc(N2CCOCC2)cc1	none (no result: RAD54 branch)
CCOc1ccccc1NC(=O)CN(c1ccc(OC)cc1)S(=O)(=O)c1c(C)noc1C	none (no result: CFTR F508del cor, EWS-Fli inh, GSIS activator, LGR2 antag, RAD52 inh)
CC(C)c1[nH]nc2c1C(c1ccccc1)NC2=O (centres undefined)	GSIS activator 44 (no result: RAD54 branch)
O=S(=O)(NCC1CCCO1)c1ccc(Cl)nc1 (centres undefined)	GSIS activator 44 (no result: RAD54 branch)
Cc1ccc(C2c3c(-c4ccccc4)n[nH]c3C(=O)N2c2ccccc2)cc1 (centres undefined)	none (no result: RAD54 branch)
C=CCNc1nc(Cl)nc(Nc2ccc(OC)cc2)n1	GSIS activator 65 (no result: CFTR F508del cor, EWS-Fli inh, RAD52 inh)
O=C(CC1Sc2ccccc2NC1=O)NNc1cccc(Cl)c1Cl (centres undefined)	CFTR F508del cor 8.3 (no result: RAD54 branch)
CCNc1nc(NC(N)=S)nc(NC(C)(C)C)n1	GSIS activator 70 (no result: RAD54 branch)
C[C@@H]1CN([C@H](C)CO)C(=O)Cc2cc(NC(=O)Nc3ccccc3)ccc2O[C@H]1CN(C)S(=O)(=O)c1ccc(Cl)cc1	none
O=S(=O)(c1cccs1)N1CN(C2CCCCC2)c2nc3ccccc3nc21	GSIS activator 80
COc1ccc(N2CCN(c3ccc(NC(=O)C4CCCCC4)cc3C#N)CC2)cc1	GSIS activator 51 (no result: CFTR F508del cor, EWS-Fli inh, RAD52 inh)
O=C(CN1CCOCC1)OCCCc1ccccc1	none (no result: CFTR F508del cor, EWS-Fli inh, GSIS activator, LGR2 antag, RAD52 inh)
COc1ccc(/C=C2/CC/C(=C\c3ccc(OC)c(OC)c3OC)C2=O)c(OC)c1OC	none (no result: CFTR F508del cor, EWS-Fli inh, RAD52 inh)
Cc1ccc(S(=O)(=O)Nc2ccc3c(c2)C(=O)N([C@@H](C)CO)C[C@@H](C)[C@@H](CN(C)CC2CCCCC2)OCCCC[C@@H](C)O3)cc1	RAD52 inh 56
CC(C)(C)NC(=O)c1cccc(NC(=O)c2ccc3c(c2)C(=O)N(C(C)(C)C)C3=O)c1	LGR2 antag 83
N=c1c(C(=O)NCc2ccc3c(c2)OCO3)cc2c(=O)n3ccccc3nc2n1Cc1cccnc1	none (no result: CFTR F508del cor, EWS-Fli inh, GSIS activator, LGR2 antag, RAD52 inh)
COc1cccc(NC(=O)c2ccccc2F)c1	none (no result: GSIS activator)
NC(=O)c1sc2nc3c(c(-c4cccnc4)c2c1N)CCC3	none (no result: CFTR F508del cor, EWS-Fli inh, GSIS activator, LGR2 antag, RAD52 inh)
COc1cc(C(=O)N/N=c2/sc3ccccc3n2C)cc(OC)c1OC	none (no result: CFTR F508del cor)
O=C(NCc1ccccc1)c1ccc(Cl)c(NC2=NC3CS(=O)(=O)CC3S2)c1 (centres undefined)	none
Cc1ccc(S(=O)(=O)NCCCNS(=O)(=O)c2ccc(C)cc2)cc1	CFTR F508del cor 20
COc1cccc(NC(=O)CN2C(=O)NC3(CCCCCC3)C2=O)c1	CFTR F508del cor 8.8 (no result: GSIS activator)
Cc1ccccc1Cn1c2ccccc2c2cnn(CC(=O)NCCCN3CCOCC3)c(=O)c21	none
O=C(C[C@@H]1CC[C@@H]2[C@H](COC[C@@H](O)CN2C(=O)c2ccncc2)O1)NC1Cc2ccccc2C1	none
COC(=O)CCCNC(=O)OCc1ccc([N+](=O)[O-])cc1	none (no result: CFTR F508del cor, EWS-Fli inh, GSIS activator, LGR2 antag, RAD52 inh)
N/C(=N\OC(=O)c1ccccc1Br)c1cccc([N+](=O)[O-])c1	GSIS activator 41
Cc1cccc(-c2nc(-c3ccncc3)no2)c1	none
CC(C)NC(=O)Nc1ccc2c(c1)CC(=O)N([C@@H](C)CO)C[C@H](C)[C@H](CN(C)Cc1ccc(Cl)c(Cl)c1)O2	none (no result: EWS-Fli inh)
CCC1(O)C(=O)OCc2c1cc1n(c2=O)Cc2cc3cc(O)ccc3nc2-1 (centres undefined)	EWS-Fli inh 56, LGR2 antag 95
CCN(CC)C(=O)Cn1c(=O)oc2ccccc21	GSIS activator 42 (no result: RAD54 branch)
COc1cc2c(cc1OC)CN(C(=O)CCNS(=O)(=O)c1ccc(Br)cc1)CC2	none (no result: RAD54 branch)
COC(=O)CC1Sc2ccccc2NC1=O (centres undefined)	none (no result: CFTR F508del cor, EWS-Fli inh, LGR2 antag, RAD52 inh)
C[C@@H]1CN([C@@H](C)CO)C(=O)c2cc(NC(=O)C3CC3)ccc2O[C@H]1CN(C)Cc1ccc(C(=O)Nc2ccccc2N)cc1	none
Cc1ccc(NC2c3ncccc3C(=O)N2C2CCCCC2)cc1C (centres undefined)	none (no result: CFTR F508del cor, EWS-Fli inh, GSIS activator, LGR2 antag, RAD52 inh)
COc1ccc(CSc2ncn[nH]2)cc1[N+](=O)[O-]	GSIS activator 61.5 (no result: RAD54 branch, CFTR F508del cor, EWS-Fli inh, RAD52 inh)
